PubChem BioAssay AID2803 (The Scripps Research Institute Molecular Screening Center, 2010)
Hit rate of the full screen: of about 2,000 compounds, about 1,300 (65%) were called active. Rule as the data show it: active = inhibition above about 43%; inactive = the rest. So high a share suggests a set chosen from earlier hits. Only a sample is shown.

Biological target: Prolyl endopeptidase-like (Homo sapiens) (UniProt Q4J6C6)
Assay: human PREPL enzyme inhibitors, confirmation, biochemical, fluorescence polarization (AID 2803);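 also: 0% = protein with DMSO and 100% = wells lacking protein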
Details: recombinant PREPL, fluorescence polarization activity probe; at 5.96 µM; stronger effect = higher value

Chain of Prolyl endopeptidase-like (Homo sapiens) (Q4J6C6 whole entry, looked up): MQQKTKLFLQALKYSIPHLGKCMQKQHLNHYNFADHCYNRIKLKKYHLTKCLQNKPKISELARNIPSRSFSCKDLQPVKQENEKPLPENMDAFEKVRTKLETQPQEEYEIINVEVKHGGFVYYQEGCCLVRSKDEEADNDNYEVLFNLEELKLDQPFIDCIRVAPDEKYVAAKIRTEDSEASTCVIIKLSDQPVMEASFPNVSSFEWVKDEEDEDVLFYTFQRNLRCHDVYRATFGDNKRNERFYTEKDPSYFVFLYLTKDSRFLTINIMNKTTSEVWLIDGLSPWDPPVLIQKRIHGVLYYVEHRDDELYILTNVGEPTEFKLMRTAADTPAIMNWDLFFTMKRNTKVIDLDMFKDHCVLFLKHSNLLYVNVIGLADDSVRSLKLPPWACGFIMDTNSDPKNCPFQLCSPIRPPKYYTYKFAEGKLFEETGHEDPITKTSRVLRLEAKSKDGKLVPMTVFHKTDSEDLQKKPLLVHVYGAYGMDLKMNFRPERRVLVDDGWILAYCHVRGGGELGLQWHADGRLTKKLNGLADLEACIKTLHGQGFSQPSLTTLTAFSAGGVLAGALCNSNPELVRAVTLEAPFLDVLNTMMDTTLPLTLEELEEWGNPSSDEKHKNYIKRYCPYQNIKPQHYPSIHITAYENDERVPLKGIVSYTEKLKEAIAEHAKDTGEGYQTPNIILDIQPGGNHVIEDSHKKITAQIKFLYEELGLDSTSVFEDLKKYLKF

Structure (SMILES)	inhibition
CCOc1cccc(=NC2CCCCC2)c2c(C)[nH]c(C)c12	54.4% (active)
COc1ccc2[nH]c3c(c2c1)CCN[C@H]3C	23.7% (inactive)
O=C(NCC(c1cccnc1)N1CCN(c2ccccc2)CC1)Oc1ccccc1 (stereo not drawn)	39.3% (inactive)
